A short description of experiment [1]: inhibitors of TNFa-induced NFkB p65 translocation, primary screen, imaging, HUVEC, MLSMR starter and 10KST1 sets (AID 438;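 active = inhibition above 20% together with a positive visual image hit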;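 also: compound added about 3h40 before a 20 min TNFalpha stimulation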;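 as to inhibition: signal is the nuclear over cytoplasmic p65 intensity ratio per well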). The following applies: HUVEC TNFa-induced p65 nuclear translocation; cell count: measured here: nuclei count (cytotoxicity indicator), at 2.08 µM; inhibition: at 2 µM, stronger effect = higher value, 0% TNFa-plus-vehicle, 100% no-TNFa wells.
Experiment [2] can be described thus: reduction of polyQ htt aggregates in cells – imaging, exon1htt(103Q)mCFP cells, high-content imaging, primary screen (AID 483;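 active = visual image review flags a hit and inhibition of aggregation exceeds 20%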;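 also: compound exposure lasted 3 days before fixation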;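 as to nuclei count: percent of the per-plate median nuclei count of sample wells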). The settings on record: exon1htt(103Q)mCFP cell line, aggregate imaging, at 2 µM; inhibition of aggregation: stronger effect = higher value; nuclei count: measured here: cell count, toxicity.
Experiment [3] is described as follows: endothelial E-selectin expression blockers – imaging, HUVEC, immunofluorescence, MLSMR starter and 10KST1 sets, primary screen (AID 487;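 active = visually confirmed hit in the image check and inhibition above 20%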;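 as to inhibition: signal is fraction of cell area covered by stained E-selectin grains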;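 as to nuclei count: 100% = median nuclei count of all wells on the same plate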). The settings on record: HUVEC TNFalpha-induced E-selectin immunofluorescence imaging, at 2 µM; inhibition: stronger effect = higher value; nuclei count: measured here: cell number, toxicity.
Experiment [4] can be described thus: Primary imaging screen for DUSP6 inhibitors that restore phospho-Erk in transfected HeLa cells, chemical complementation (AID 609;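 active = compounds giving at least 50% inhibition in the cell-based MKP-3 phosphatase rescue imaging test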;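 as to inhibition: phospho-Erk level distribution per well compared with pooled transfected vehicle control wells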). The following applies: HeLa MKP-3 transfected, phospho-Erk imaging KS statistic, at 10 µM, cells stimulated with TPA for 15 min.
The target in experiment [5] is Dual specificity protein phosphatase 6 (Homo sapiens) (UniProt Q16828). The experiment is described as above. The following applies: HeLa MKP-3 transfected, phospho-Erk imaging KS statistic; at 10 µM; stronger effect = higher value; cells stimulated with TPA for 15 min.
The target of experiment [6] is Voltage-gated potassium channel subunit beta-2 (Rattus norvegicus) (UniProt P62483). In words: inhibitors of rat Kvbeta2 reductase activity – biochemical, NADPH fluorescence, primary screen (AID 622;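 active = fluorescence slope higher than the sample average by over 3 SD, cut at about -0.22 in these data, passing the limit was not always enough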;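 also: slope of raw intensity against log time taken from 70 to 1610 s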). The following applies: recombinant KvBeta, 4-cyanobenzaldehyde reduction, at 10 µM, stronger effect = higher value.
For experiment [7] the target is unchanged. In words: enhancers of rat Kvbeta2 NADPH turnover – biochemical, NADPH fluorescence, primary screen (AID 623;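 active = NADPH fluorescence slope more negative than the mean of all samples by about 3 SD, 99.7% confidence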;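 also: fluorescence intensity change per second fitted from 20 to 320 s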). The following applies: Recombinant KvBeta, NADPH fluorescence decrease slope, 10 min; at 10 µM; stronger effect = lower value.
In experiment [8] the target is Alpha-2C adrenergic receptor (Homo sapiens) (UniProt P18825). Briefly: compounds altering alpha2C-coupled GIRK flux – cell-based, HEK293 alpha2C/GIRK1/2, thallium flux, primary screen (AID 624;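 active = fluorescence slope after compound addition differing from the mean of all screened samples at 99.7% confidence, in either direction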;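 also: slope of fluorescence ratio to pre-addition baseline per second over 15 to 24 s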). The settings on record: thallium flux BTC fluorescence, at 10 µM, actives lie on both sides.
Experiment [9] is described as follows: inhibitors of larval lipid processing in zebrafish, primary screen, whole organism, PED6 fluorescence, gall bladder and intestine (AID 686;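 active = a full or partial loss of lipid-probe fluorescence in the fish gall bladder, intestine or both, judged by eye; inactive = no fluorescence loss, or compound toxic to the fish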;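 also: larvae 5 to 7 days old with five fish per well; signal comes from phospholipase A2 cleavage of quenched PED6 carried via bile; overnight exposure to compound and PED6 before scoring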). The following applies: Zebrafish larvae PED6 lipid processing, fluorescence scoring; screened at 20 µM (by protocol).
A short description of experiment [10]: loss of swimming-algae plug formation – whole organism, Chlamydomonas reinhardtii, WT vs cilia-less mutant, absorbance, 96-well, primary screen (AID 463189).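 Also: 0% = wild type cc124 cells in DMSO and 100% = ciliumless bld1 mutant cells.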 The settings on record: Chlamydomonas reinhardtii gravitaxis, OD600 absorbance, 2 days; at 10 µM; stronger effect = higher value.
Experiment [11] in a line: blockers of RIG-like receptor reporter activation – cell-based, Sendai virus stimulus, luciferase, 10K MLSCN set, TLR/RLR signaling modifier project, primary screen (AID 602276;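 active = inhibition at or above 50% at 10 µM; inactive = inhibition below 50%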;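 also: firefly luciferase from ISG56 promoter only with Renilla not read in this screen; 0% = Sendai virus plus DMSO and 100% = medium plus DMSO without virus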). The settings on record: HEK293 RL24 IRF3 luciferase reporter, at 10 µM, stronger effect = higher value.
A short description of experiment [12]: TLR3 IRF3 reporter activation blockers – cell-based, poly I:C stimulus, luciferase, 10K MLSCN set, primary screen (AID 602277;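 active = inhibition of the reporter signal at or above 50%; inactive = inhibition below 50%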). The settings on record: HEK293-TLR3 RL24 IRF3 luciferase reporter, at 10 µM, stronger effect = higher value.
Setting [13] is: measured here: cell density z-score.
Where [14] appears, read: measured here: nuclear c-Myc green intensity z-score.
Setting [15] is: measured here: nuclear pErk red intensity z-score, stronger effect = higher value.

Where “and” joins values, the source holds several entries; their conditions need not be identical. Equal entries are not always repeated. Calls of active or inactive are those of the source.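 The calls were made as follows, unless noted: active = inhibition at or above 50% relative to wild type and mutant plate controls; inactive = inhibition below 50%.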

Sequence of Voltage-gated potassium channel subunit beta-2 (Rattus norvegicus) (P62483 whole entry, looked up): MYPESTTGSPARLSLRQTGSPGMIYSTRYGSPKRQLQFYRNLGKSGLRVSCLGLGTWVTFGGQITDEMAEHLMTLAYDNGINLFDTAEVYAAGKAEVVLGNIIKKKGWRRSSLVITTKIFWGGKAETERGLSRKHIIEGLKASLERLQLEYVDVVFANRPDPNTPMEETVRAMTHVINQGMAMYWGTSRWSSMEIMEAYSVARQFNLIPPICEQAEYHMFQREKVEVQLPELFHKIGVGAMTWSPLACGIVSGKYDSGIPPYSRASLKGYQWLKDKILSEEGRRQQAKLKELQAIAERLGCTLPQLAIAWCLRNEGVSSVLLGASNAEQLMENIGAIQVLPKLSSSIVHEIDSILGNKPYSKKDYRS
Sequence of Dual specificity protein phosphatase 6 (Homo sapiens) (Q16828 whole entry, looked up): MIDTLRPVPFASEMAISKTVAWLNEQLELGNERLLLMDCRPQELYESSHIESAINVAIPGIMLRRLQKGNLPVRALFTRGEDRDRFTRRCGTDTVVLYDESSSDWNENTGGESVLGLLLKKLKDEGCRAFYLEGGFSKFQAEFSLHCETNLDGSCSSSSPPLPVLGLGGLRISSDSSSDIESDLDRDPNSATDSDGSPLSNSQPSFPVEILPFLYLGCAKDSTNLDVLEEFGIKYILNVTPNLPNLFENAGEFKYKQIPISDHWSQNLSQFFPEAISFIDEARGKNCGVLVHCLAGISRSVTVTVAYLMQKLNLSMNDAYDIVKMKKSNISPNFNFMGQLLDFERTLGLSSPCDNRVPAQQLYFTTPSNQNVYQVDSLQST
Sequence of Alpha-2C adrenergic receptor (Homo sapiens) (P18825 whole entry, looked up): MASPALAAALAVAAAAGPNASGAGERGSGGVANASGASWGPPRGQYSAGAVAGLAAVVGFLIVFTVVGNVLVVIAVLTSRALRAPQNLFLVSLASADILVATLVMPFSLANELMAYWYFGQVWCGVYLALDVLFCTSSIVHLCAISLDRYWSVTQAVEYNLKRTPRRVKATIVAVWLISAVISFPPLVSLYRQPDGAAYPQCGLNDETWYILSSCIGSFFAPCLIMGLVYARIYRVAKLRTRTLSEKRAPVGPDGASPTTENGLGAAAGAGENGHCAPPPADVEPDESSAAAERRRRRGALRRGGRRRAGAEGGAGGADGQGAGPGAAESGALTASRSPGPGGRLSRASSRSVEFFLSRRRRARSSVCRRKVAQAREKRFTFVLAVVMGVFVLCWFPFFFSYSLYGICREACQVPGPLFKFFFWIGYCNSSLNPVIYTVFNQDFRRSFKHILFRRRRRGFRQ

On to `Cc1nc(NS(=O)(=O)c2ccccc2)sc1NC(=O)OC(C)C`, for which the cell count in [1] amounted to 364. The inhibition is -12.7% (inactive) in [1]; -118% (inactive) in experiment [3]; 17.5% (inactive) in [5]; 16.7% (inactive) in experiment [10]; 2.77% (inactive) in experiment [11]; 9.41% (inactive) in experiment [12]. Moreover, the inhibition of aggregation in experiment [2] is -9.8% (inactive). Further, the figures for the nuclei count in experiment [2] and in experiment [3] were 108% and 138%, respectively. Further, the z-score in experiment [4] (setting [13]) is -0.163; in experiment [4] (setting [14]), -0.612; in experiment [4] (setting [15]), 0.551. Further, the fluorescence slope in [6] was -0.415 (inactive). The NADPH fluorescence slope in experiment [7] is 1e-05 (inactive). The slope in experiment [8] was 0.00272 (inactive). Also, the call in experiment [9] was inactive.
For `COc1ccc(C2CNC(=O)C2)cc1OC1CCCC1` (stereo not given), in [1], the cell count was determined as 595. The inhibition in [1] is -1.7% (inactive); in experiment [3], -59.8% (inactive); in experiment [5] it was 3.45% (inactive); in experiment [10] it was 0.165% (inactive) and 12.7% (inactive); in experiment [11], 15.5% (inactive); in [12], 0.301% (inactive). In experiment [2], the inhibition of aggregation is -10.3% (inactive). Moreover, the nuclei count in experiment [2] was found to be 97.8%; in experiment [3] it was 124%. The results for the z-score in experiment [4] (setting [13]), in experiment [4] (setting [14]) and in experiment [4] (setting [15]) were -1.08, -0.0715 and 0.178, respectively. Further, the fluorescence slope in experiment [6] is -0.507 (inactive). The NADPH fluorescence slope in experiment [7] was -0.000115 (inactive). Also, in experiment [8], the slope is 0.00579 (inactive). Moreover, the compound was classed as inactive in experiment [9].
As for `COCCOC(=O)c1c(C)nc(SCC(=O)Nc2ccc(OC)cc2)c(C#N)c1-c1ccco1`, the cell count in experiment [1] was found to be 386. For the same compound, the inhibition is -17.9% (inactive) in [1]; -23.1% (inactive) in [3]; -6.59% (inactive) in experiment [5]; -0.332% (inactive) in experiment [10]; 16.9% (inactive) in experiment [11]; 12.1% (inactive) in experiment [12]. For the same compound, the inhibition of aggregation in experiment [2] is -11.5% (inactive). Moreover, the nuclei count in [2] was determined as 76%; in [3], 90%. The z-score is -0.584 in experiment [4] (setting [13]), -0.072 in experiment [4] (setting [14]) and -0.599 in experiment [4] (setting [15]). Besides, in [6], the fluorescence slope is -0.422 (inactive). Further, the NADPH fluorescence slope in experiment [7] is -2.9e-05 (inactive). The slope in experiment [8] was 0.00733 (inactive). Further, the compound was called inactive in experiment [9].
For the compound `COc1ccc2c(c1OC)C(=O)OC2C1c2c(cc3c(c2OC)OCO3)CCN1C` (stereo not given), in experiment [1], the cell count is 463 and 544. Moreover, the inhibition is -10.9% (inactive) and 0.8% (inactive) in [1]; -43.9% (inactive) and -115% (inactive) in experiment [3]; 5.42% (inactive) in experiment [5]; 19.2% (inactive) in experiment [10]; 23.1% (inactive) and 13.1% (inactive) in [11]; 29.1% (inactive) and 24% (inactive) in [12]. In experiment [2], the inhibition of aggregation was -1% (inactive) and -12.6% (inactive). The nuclei count is 101% and 94.4% in [2]; 132% and 119% in experiment [3]. Also, the z-score in experiment [4] (setting [13]) was 1.55; in experiment [4] (setting [14]) it was -0.813; in [4] (setting [15]), -0.77. Moreover, in experiment [6], the fluorescence slope is -0.541 (inactive) and -0.459 (inactive). For the same compound, the NADPH fluorescence slope in [7] is 7.5e-05 (inactive) and -6e-05 (inactive). Also, the slope in experiment [8] is 0.0053 (inactive) and 0.00526 (inactive). Besides, the call in experiment [9] was inactive.
On to `O=C(/C=C/c1ccccc1)c1ccccc1`, for which the cell count in [1] is 614. Also, the inhibition in [1] was -6.5% (inactive); in experiment [3], -56.5% (inactive); in experiment [5] it was 23.2% (inactive); in experiment [10] it was 21.2% (inactive); in experiment [11], -12.6% (inactive); in [12], -54.9% (inactive). Besides, the inhibition of aggregation in [2] is -4.6% (inactive). The results for the nuclei count in experiment [2] and in experiment [3] were 98.3% and 113%, respectively. For the same compound, the z-score in experiment [4] (setting [13]) was 0.266; in [4] (setting [14]) it was 0.631; in experiment [4] (setting [15]) it was 0.428. Also, the fluorescence slope in experiment [6] is -0.452 (inactive). Moreover, the NADPH fluorescence slope in experiment [7] was -2.2e-05 (inactive). In addition, in experiment [8], the slope was 0.0047 (inactive). For the same compound, the result in [9] was inactive.
With `Cc1c(Cl)cccc1Nc1ccccc1C(=O)O`, the cell count in experiment [1] turned out to be 612. In addition, the inhibition was -8.8% (inactive) in [1]; -156% (inactive) in [3]; 5.42% (inactive) in experiment [5]; -6.31% (inactive) in [10]; 4.32% (inactive) in experiment [11]; 19.5% (inactive) in experiment [12]. Also, in experiment [2], the inhibition of aggregation is 17.9% (inactive). In addition, the values for the nuclei count in experiment [2] and in experiment [3] were 108% and 129%, respectively. In addition, the z-score in experiment [4] (setting [13]) was -0.93; in [4] (setting [14]) it was -0.312; in [4] (setting [15]), 1.31. Further, in experiment [6], the fluorescence slope is -0.466 (inactive). Also, the NADPH fluorescence slope in [7] is -4.7e-06 (inactive). Besides, the slope in experiment [8] was 0.00655 (inactive). Besides, in [9], the call was inactive.
`c1ccc(SCc2nc3ccccc3[nH]2)nc1`: in [1], the cell count was found to be 407. Moreover, the inhibition in [1] is -12.9% (inactive); in experiment [3], -65.1% (inactive); in [5] it was 9.39% (inactive); in experiment [10], 13.1% (inactive); in experiment [11] it was -49.8% (inactive); in [12], -119% (inactive). The inhibition of aggregation in experiment [2] is -9.8% (inactive). The nuclei count stood at 107% in experiment [2] and 119% in [3]. For the same compound, the z-score in experiment [4] (setting [13]) was 0.727; in [4] (setting [14]), 0.54; in experiment [4] (setting [15]) it was -0.488. Further, the fluorescence slope in experiment [6] is -0.624 (inactive). Besides, the NADPH fluorescence slope in experiment [7] is -2.9e-05 (inactive). Also, in experiment [8], the slope was 0.00427 (inactive). For the same compound, the outcome in experiment [9] is “inactive; toxic”.
`COc1ccccc1N1CCN(CC(O)COc2cccc3ccccc23)CC1` (stereo not given): in [1], the cell count amounted to 617. Further, the inhibition in experiment [1] was -3.6% (inactive); in experiment [3], -26.2% (inactive); in [5], 8% (inactive); in experiment [10], 7.05% (inactive) and 42.9% (inactive); in [11] it was 16.5% (inactive); in experiment [12], 36.9% (inactive). The inhibition of aggregation in [2] is -18.7% (inactive). Also, the nuclei count worked out at 108% in experiment [2] and 107% in experiment [3]. Moreover, the results for the z-score in experiment [4] (setting [13]), in experiment [4] (setting [14]) and in experiment [4] (setting [15]) were 0.673, -1.31 and -2.39, respectively. For the same compound, in [6], the fluorescence slope is -0.431 (inactive). In addition, in experiment [7], the NADPH fluorescence slope was -7.7e-05 (inactive). In addition, the slope in experiment [8] is 0.00349 (inactive). Further, the result in experiment [9] was inactive.
For the compound `CCCCCC(=O)N1CC2(CC)CN(C(=O)CCCCC)CC(CC)(C1)C2=O`, the cell count in experiment [1] stood at 548. The inhibition in [1] is 4.4% (inactive); in experiment [3], -77.8% (inactive); in experiment [5], 7.42% (inactive); in experiment [10], 22.6% (inactive); in experiment [11], 3.77% (inactive); in experiment [12], 34.5% (inactive). For the same compound, the inhibition of aggregation in [2] was 26.5% (inactive). Besides, the nuclei count in [2] is 90%; in experiment [3] it was 117%. For the same compound, the values for the z-score in experiment [4] (setting [13]), in [4] (setting [14]) and in experiment [4] (setting [15]) were 0.465, -0.132 and -0.254, respectively. Also, the fluorescence slope in [6] was -0.308 (inactive). Moreover, the NADPH fluorescence slope in [7] was -9.9e-07 (inactive). In addition, the slope in [8] is 0.00431 (inactive). Besides, in experiment [9], the call was inactive.
With `Cc1cccc(C)c1NC(=O)C1CCCCN1C` (stereo not given), the cell count in [1] is 662. Moreover, the inhibition is -8.2% (inactive) in [1]; -104% (inactive) in [3]; 3.45% (inactive) in [5]; 3.16% (inactive) in experiment [10]; 12.7% (inactive) in experiment [11]; 35.5% (inactive) in [12]. Besides, the inhibition of aggregation in experiment [2] is -22% (inactive). Further, the nuclei count was 108% in experiment [2] and 139% in experiment [3]. In addition, the z-score in experiment [4] (setting [13]) is 1.2; in experiment [4] (setting [14]) it was -0.238; in [4] (setting [15]), 0.358. Further, in experiment [6], the fluorescence slope is -0.488 (inactive). The NADPH fluorescence slope in experiment [7] was -4.1e-05 (inactive). In experiment [8], the slope was 0.00459 (inactive). Besides, the outcome in [9] was inactive.

For the origin of these results see PubChem BioAssay.
